ELG1 genotoxic: qHTS screen for small molecules that induce genotoxicity in human embryonic kidney (HEK293T) cells expressing luciferase-tagged ELG1; HEK293T ELG1-luciferase reporter, luminescence, 16 h; Potency, µM (highest dose often 46 µM), for the others: at the highest dose activity change, positive = activation, usual class: activators; actives 1.3% (n = 330,000); note: % of control where 0% means no effect; nearly all actives have a fitted effect of over 60% in size
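After overnight (16 hr) compound treatment at 37 °C, ELG1-luciferase HEK293T cells were lysed with ONE-Glo; luminescence quantified 30 min later at room temperature.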
SMN2 splice up: qHTS Assay for Enhancers of SMN2 Splice Variant Expression; HEK293 SMN2-luciferase splicing reporter, luminescence, 30-36 h; Potency, µM (highest dose often 46.1 µM), without a hit: top-dose activity change, positive = activation, hits mostly activators; actives 2.8% (n = 210,000); note: % of control where 0% means no effect; nearly all actives have a fitted effect of over 55% in size
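qHTS luciferase splicing reporter: luminescence rises when SMN2 exon 7 is included in transfected HEK293 cells. Compound exposure lasted 30-36 h at 37C, with 4.5 mM final sodium butyrate as control, followed by a ONE-Glo read.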
Rab9 prom act: qHTS Assay for Rab9 Promoter Activators; actives 2.8% (n = 320,000); Potency, µM (series often up to 9.22 µM), for inactives: at the highest dose activation, negative = inhibition, actives largely listed as activators; AID 485297, 2010; Huh7 Rab9 promoter-luciferase reporter, luminescence, 24 h; note: % of control where 0% means no effect; nearly all actives have a fitted effect of over 60% in size
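Cell-based reporter: Huh7 stable for Rab9 promoter-driven luciferase, plated in reduced-serum medium with 10% FBS at 1500 cells/well, compound-treated 24 h at 37 °C, luminescence read after 10 min reagent.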
FLuc modulator: qHTS profiling assay for firefly luciferase inhibitor/activator using purifed enzyme and Km concentrations of substrates (counterscreen for miR-21 project); Luciferin 4-monooxygenase (Photinus pyralis), P08659; purified FLuc, Km substrates, luminescence inhibition; Potency, µM (highest dose often 57.5 µM), without a hit: at the top dose activity change, negative = inhibition, actives largely listed as inhibitors; actives 6.9% (n = 360,000); AID 588342, 2011;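 note: plate controls were vehicle for no effect and reference inhibitor for full effect; nearly all actives have a fitted effect of over 55% in size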
Target sequence (P08659 whole entry, looked up): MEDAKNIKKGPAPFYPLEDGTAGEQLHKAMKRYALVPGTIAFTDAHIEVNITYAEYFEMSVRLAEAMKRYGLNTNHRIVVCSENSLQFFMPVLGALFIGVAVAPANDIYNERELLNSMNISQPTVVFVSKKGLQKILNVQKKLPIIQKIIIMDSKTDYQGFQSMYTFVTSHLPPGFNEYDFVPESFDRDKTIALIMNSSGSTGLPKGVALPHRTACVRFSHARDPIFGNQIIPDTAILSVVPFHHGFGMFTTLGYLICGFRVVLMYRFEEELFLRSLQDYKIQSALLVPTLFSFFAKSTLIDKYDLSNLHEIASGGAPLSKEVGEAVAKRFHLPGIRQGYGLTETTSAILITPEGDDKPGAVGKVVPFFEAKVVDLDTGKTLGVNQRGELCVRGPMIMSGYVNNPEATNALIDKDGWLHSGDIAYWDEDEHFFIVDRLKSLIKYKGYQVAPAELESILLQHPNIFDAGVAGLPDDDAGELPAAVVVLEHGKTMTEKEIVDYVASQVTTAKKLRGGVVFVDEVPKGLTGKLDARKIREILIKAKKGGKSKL
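Purified P. pyralis luciferase, 10 nM final, with Km-level 10 uM D-luciferin and 10 uM ATP in 50 mM Tris acetate pH 7.5, 10 mM Mg acetate, 0.01% Tween-20, 0.05% BSA; 6-point qHTS titration about 60 µM downward; luminescence read.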
KinaseGlo FLuc: Counterscreen for Luciferase (Kinase-Glo TM) Inhibition; Luciferin 4-monooxygenase (Photuris pensylvanica), Q27757; Kinase-Glo luciferase, ATP luminescence, 8 min; Potency, µM (series often up to 38.3 µM), inactives show at the highest dose activity change, negative = inhibition, usual class: inhibitors; actives 0.28% (n = 200,000); note: % is set by controls: 0 for no effect and ±100 for the full control effect; nearly all actives have a fitted effect of over 60% in size
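Compound is pinned into ATP-containing buffer (10 uM ATP, imidazole pH 7.2, 7 mM MgCl2). Kinase-Glo luciferase reagent is then added. Light output is recorded following an 8-min room-temperature incubation.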
NPC1 promoter act: qHTS Assay for NPC1 Promoter Activators; actives 2.4% (n = 320,000); AID 485313, 2010; Potency, µM (titrated, usually from 9.22 µM), inactives show at the top dose activation, hits mostly activators; Huh7 NPC1 promoter luciferase reporter, 24 h; note: % of control where 0% means no effect; nearly all actives have a fitted effect of over 60% in size
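Stably transfected Huh7 (NPC1 promoter→luciferase), 1500 cells/well in Opti-MEM + 10% FBS, 2 h settle, then compound 24 h at 37 °C. Luminescence after 10 min with Amplite reagent.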
Active calls of the source: *; ? = inconclusive; . = no result shown; [ ] = another dose, or the depositor's remark. Only some compounds are listed: those with a hit (about 7.4% of all), similar ones and a draw of the others. Calls come from the whole dose curve; as a rule, active = well fitted curve in the direction sought with a large enough effect; inconclusive = small, poorly fitted or top-dose-only effect, or another doubt; inactive = no such curve, though single readings can be large; an effect the other way counts as inactive or inconclusive. Potency is the fitted concentration of half-maximal effect.

SMILES | ELG1 genotoxic | SMN2 splice up | Rab9 prom act | FLuc modulator | KinaseGlo FLuc | NPC1 promoter act
c1ccc2oc(SCc3cn4ccsc4n3)nc2c1 | ? | ? | 3.5µM* | 9.5µM* | -12% | 2.8µM*
Cc1[nH]c2ccccc2c1C(=O)C(=O)Nc1ccc2c(c1)OCO2 | 17% | . | ? | 17µM* | . | ?
Nn1c(Nc2ccccc2)nc2ccccc21 | ? | ? | 4µM* | 11µM* | -22% | 2.8µM*
CCOc1ccc2oc(C(=O)Nc3nccs3)c(C)c2c1 | 2.6µM* | . | . | . | . | .
c1ccc(CNc2ncnc3c2ncn3C2CCCCO2)cc1 (configuration not stated) | ? | ? | ? | 27µM* | -6% | ?
COc1ccc(COc2ccc3ccc(=O)oc3c2)cc1 | ? | . | 2.8µM* | 11µM* | . | 4µM*
CC(C)Oc1ccc(C(=O)NCC(=O)OCC(=O)N(C)Cc2cccs2)cc1 | -1% | 11% | 0% | 15µM* | -2% | -9%
NC(=O)c1ccsc1NC(=O)COC(=O)c1ccccc1F | 5% | . | 0% | 11µM* | . | 1%
COc1ccc(-n2cc(CNCCc3cnc[nH]3)c(-c3cccc(F)c3)n2)cc1 | 2% | -84% | -21% | 19µM* | 0% | -5%
Clc1ccc2oc(-c3cccnc3)nc2c1 | 9% | -2% | ? | 15µM* | -2% | ?
Cc1ccc(CS(=O)(=O)c2ccccc2-c2nnc(-c3ccc(Cl)cc3)o2)cc1 | 5% | -6% | 0% | 4% | -3% | -1%
COc1ccc(NC(=O)Nc2ccccn2)cc1OC | ? | . | 19% | 19µM* | . | 24%
c1cc2c(cc1Nc1nc(-c3ccc4c(c3)OCO4)cs1)OCCO2 | ? | 4µM* | 2.8µM* | 4.3µM* | -2% | 3.2µM*
CCCSc1nsc(NC(=O)c2cccnc2OCC)n1 | 2% | 2% | 28% | ? | -5% | 0%
CSc1ncc(Cl)c(C(=O)Nc2ccc(S(=O)(=O)N3CCC(C)CC3)cc2)n1 | . | -56% | . | -3% | . | .
COC(=O)[C@H]1C[C@@H]1[C@H](NS(=O)(=O)c1ccc(-c2ccccc2)cc1)c1ccccc1 | . | -71% | . | . | 3% | .
Cc1nc2ccccc2c(=O)n1/N=C/c1ccc(O)c(O)c1O | -3% | . | -2% | ? | . | 2%
CCOC(=O)c1ccccc1NC(=O)Cn1c(=O)n(-c2cccc(C)c2)c(=O)c2c1c1cc(C)ccc1n2C | . | -3% | . | -13% | . | .
Cc1cc(C)c(Cn2c3ccccc3c3cnn(CC(=O)NCCc4ccccc4)c(=O)c32)c(C)c1 | . | 1% | . | 5% | . | .
COc1ccc(NC(=O)CCc2nnc3n(CC(C)C)c(=O)c4ccccc4n23)cc1 | . | -3% | . | -1% | . | .
O=C(CCCCl)NC(=S)Nc1ccc(N2CCOCC2)cc1 | ? | . | 1.4µM* | -13% | . | 2.8µM*
COc1cc2ccccc2cc1C(=O)NCC(c1cccs1)N(C)C (configuration not stated) | 16% | ? | ? | 5.4µM* | -22% | 2.8µM*
CC(=O)Nc1cccc(NC(=O)CCCC(=O)O)c1 | 10% | -13% | 4% | 3% | -1% | 1%
CCNC(=S)NNC(=O)c1cc(-c2cccc(C)c2)nc2ccccc12 | 2% | ? | ? | 0.34µM* | 13µM* | ?
CN(C)c1ccc(CN2CCc3nc(N4CCN(c5ccccn5)CC4)ncc3C2)cc1 | . | . | . | 2% | . | .
SMILES | ELG1 genotoxic | SMN2 splice up | Rab9 prom act | FLuc modulator | KinaseGlo FLuc | NPC1 promoter act
CCC1SC(=NC(=O)c2ccc(Cl)c(Cl)c2)NC1=O (configuration not stated) | ? | ? | 23% | 24µM* | -6% | 23%
CCOc1ccc(/C=N/Nc2nc(C)cs2)c(O)c1 | 16% | . | 1.8µM* | 3.8µM* | . | 1.6µM*
CNC(=O)C1CCC(Cn2c(=O)c3sccc3n(CC(=O)NCc3ccccc3)c2=O)CC1 (configuration not stated) | . | . | . | 4% | . | .
O=C1c2ccccc2C(=O)C1(CO)c1ccc(OC(F)F)cc1 | ? | . | 0.45µM* | 0.95µM* | . | ?
O=C1CCCC/C1=C/Nc1ccc2c(c1)OCO2 | ? | ? | 3.5µM* | 11µM* | -14% | 2.8µM*
CCOc1ccc(C(=O)Nc2cccc(C)n2)cc1 | ? | 5µM* | 1µM* | 2.4µM* | ? | 2µM*
CCOC(=O)c1cccc(NC(=O)c2cc3cc4ccc(C)cc4nc3o2)c1 | . | -5% | . | 1% | . | .
CCCCC(=O)N1CCN(c2nc3c(C)c(C)ccc3s2)CC1 | . | . | . | 3% | . | .
Cc1cccc(OCc2nnc(-c3ccccc3)o2)c1 | . | -2% | . | ? | . | .
COc1ccc(-n2c(=O)c3c(c4cc(OC)ccc4n3C)n(CCC(C)C)c2=O)cc1 | . | . | . | 1% | . | .
COc1ccc(NC(=O)c2csc(Cc3ccccc3)n2)cc1 | ? | -15% | ? | 6.7µM* | 16% | 26%
O=C(N=C1SCC(=O)N1c1ccccc1Cl)c1ccco1 | ? | 16% | ? | ? | -2% | ?
CC(=O)Oc1cccc(C(=O)Nc2ccc3c(c2)C(=O)N(CC2CCCO2)C3=O)c1 (configuration not stated) | 3% | . | 3% | ? | . | 22%
O=C(Cc1ccccc1)NC(=S)Nc1ccc2oc(-c3ccccc3F)nc2c1 | 15% | ? | ? | 13µM* | -2% | ?
Cn1ccc2cc(S(=O)(=O)N3CCCC(C(=O)NCc4ccc(F)cc4)C3)ccc21 (configuration not stated) | . | . | . | -7% | . | .
C[N+](C)([O-])CCC=C1c2ccccc2CCc2ccccc21 | . | -9%[9.22 µM] | . | . | -3%[7.66 µM] | .
O=C(Cn1cnc2c(NCc3ccccc3)ncnc21)NCC1CCCO1 (configuration not stated) | -2% | . | . | . | . | .
Cc1ccc(NC(=O)NCC2CC2(Cl)Cl)cc1 (configuration not stated) | ? | . | 3.5µM* | 11µM* | . | 2.2µM*
O=c1oc2ccccc2c(Nc2cc3ccccc3cc2O)c1[N+](=O)[O-] | 7% | . | ? | 12µM* | -14% | ?
